Reference: PubChem BioAssay (NCI)
Compounds without any hit were thinned out: in the full panel of roughly 83,000, 20% have a hit.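 Single-dose data. Exposure time 48 hours. Values below 10 considered active.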 The source made the active and inactive calls.

What was measured:
Experiment in all cases: NCI-60 one-dose screen, 48 h (100 = growth as untreated, 0 = no growth, -100 = all killed)
Details in all cases: 10 µM unless noted
SR leukemia = tested on: SR leukemia
RPMI-8226 leukemia = tested on: RPMI-8226 leukemia
OVCAR-8 ovarian = tested on: OVCAR-8 ovarian
OVCAR-5 ovarian = tested on: OVCAR-5 ovarian
OVCAR-4 ovarian = tested on: OVCAR-4 ovarian
SK-OV-3 ovarian = tested on: SK-OV-3 ovarian
IGROV1 ovarian = tested on: IGROV1 ovarian
OVCAR-3 ovarian = tested on: OVCAR-3 ovarian
HS 578T breast = tested on: HS 578T breast
NCI/ADR-RES ovarian = tested on: NCI/ADR-RES ovarian

Measured: growth

Nc1nc2ccc(-c3nc4ccc5[nH]ncc5c4c4c3CCCC4)cc2s1
inactive: SR leukemia 95.9% | RPMI-8226 leukemia 115% | OVCAR-8 ovarian 100% | OVCAR-5 ovarian 105% | OVCAR-4 ovarian 107% | SK-OV-3 ovarian 94.4% | IGROV1 ovarian 102% | OVCAR-3 ovarian 110% | HS 578T breast 99.7% | NCI/ADR-RES ovarian 103%

COc1ccc(C(=O)c2cc3c(N)c(C(=O)Nc4ccc(C)cc4)sc3nc2C)cc1
inactive: SR leukemia 18.1% | RPMI-8226 leukemia 24.1% | OVCAR-8 ovarian 22% | OVCAR-5 ovarian 29.6% | OVCAR-4 ovarian 51.1% | SK-OV-3 ovarian 35.3% | IGROV1 ovarian 28.6% | NCI/ADR-RES ovarian 14.9%
active: OVCAR-3 ovarian -5.4% | HS 578T breast -1.41%

COC1=CC(c2ccc[nH]2)=N/C1=C\c1[nH]c(C)c(C(=O)OC(C)C)c1C
active: RPMI-8226 leukemia -34.6% | OVCAR-8 ovarian 2.67% | OVCAR-5 ovarian -40.2% | OVCAR-4 ovarian -49.7% | SK-OV-3 ovarian 7.3% | IGROV1 ovarian -41.5% | OVCAR-3 ovarian -53.9% | HS 578T breast -32.8% | NCI/ADR-RES ovarian -12.5%
inactive: SR leukemia 11.8%

O=S(=O)(Nc1cc(F)cc(Cl)c1)c1ccc(-c2cnc(C3CC3)o2)cc1
active: HS 578T breast -3.79%
inactive: SR leukemia 25.4% | RPMI-8226 leukemia 28.9% | OVCAR-8 ovarian 39.8% | OVCAR-5 ovarian 50.8% | OVCAR-4 ovarian 52.5% | SK-OV-3 ovarian 44.2% | IGROV1 ovarian 30% | OVCAR-3 ovarian 10.2% | NCI/ADR-RES ovarian 21.9%

CCN(CC)CCn1c2ccc(O)cc2c2sc3cc(O)ccc3c(=O)c21
active: SR leukemia 5.78%
inactive: RPMI-8226 leukemia 28.3% | OVCAR-8 ovarian 31.4% | OVCAR-5 ovarian 54% | OVCAR-4 ovarian 46.6% | SK-OV-3 ovarian 48.7% | IGROV1 ovarian 15.4% | OVCAR-3 ovarian 41% | HS 578T breast 64.5% | NCI/ADR-RES ovarian 61.1%

O=C(COc1ccc(-c2nc3cc(Cl)c(Cl)cc3[nH]2)cc1)N=Nc1c(O)[nH]c2ccc(Cl)cc12
inactive: SR leukemia 31.1% | RPMI-8226 leukemia 56% | OVCAR-8 ovarian 37% | OVCAR-5 ovarian 95.6% | OVCAR-4 ovarian 64.2% | SK-OV-3 ovarian 84.5% | IGROV1 ovarian 79.9% | OVCAR-3 ovarian 75.1% | HS 578T breast 67.5% | NCI/ADR-RES ovarian 95.8%

C=C1C(=O)O[C@H]2[C@H]1CC/C(COC(=O)NCc1ccc(Cn3c(=O)sn(CCCCC)c3=O)cc1)=C\CC[C@@]1(C)O[C@@H]21
inactive: OVCAR-8 ovarian 58% | OVCAR-5 ovarian 72.5% | OVCAR-4 ovarian 29.5% | SK-OV-3 ovarian 93.6% | IGROV1 ovarian 24.1% | HS 578T breast 71% | NCI/ADR-RES ovarian 99.8%
active: SR leukemia 3.58% | RPMI-8226 leukemia -22.8% | OVCAR-3 ovarian -56.1%

N#Cc1c(-c2ccc(Cl)cc2)nc(NN2C(=O)c3ccccc3C2=O)nc1N1CCOCC1
inactive: SR leukemia 84% | RPMI-8226 leukemia 105% | OVCAR-8 ovarian 102% | OVCAR-5 ovarian 102% | OVCAR-4 ovarian 98.7% | SK-OV-3 ovarian 106% | IGROV1 ovarian 109% | OVCAR-3 ovarian 113% | HS 578T breast 101% | NCI/ADR-RES ovarian 107%

C/C(Cc1ccc(Cl)cc1)=C(\c1ccc(O)cc1)c1ccc(Cl)cc1
inactive: SR leukemia 80.5% | RPMI-8226 leukemia 72.5% | OVCAR-8 ovarian 104% | OVCAR-5 ovarian 92.5% | OVCAR-4 ovarian 89.3% | SK-OV-3 ovarian 112% | IGROV1 ovarian 96.8% | OVCAR-3 ovarian 103% | HS 578T breast 99.6% | NCI/ADR-RES ovarian 100%

N#Cc1nc(-c2ccc(F)cc2)oc1S(=O)(=O)N1CCCCC1
inactive: RPMI-8226 leukemia 49.4% | OVCAR-8 ovarian 58.3% | OVCAR-5 ovarian 95.9% | OVCAR-4 ovarian 57.4% | SK-OV-3 ovarian 104% | IGROV1 ovarian 59.6% | HS 578T breast 95.6% | NCI/ADR-RES ovarian 97.7%
active: SR leukemia 1.55% | OVCAR-3 ovarian -54.5%

CCN(C)S(=O)(=O)Nc1cccc(Nc2ncnc3cc(NC(=O)CCl)ccc23)c1Cl
inactive: OVCAR-4 ovarian 14.9% | SK-OV-3 ovarian 23.4% | HS 578T breast 13.4% | NCI/ADR-RES ovarian 59.3%
active: SR leukemia 6.73% | RPMI-8226 leukemia -6.79% | OVCAR-8 ovarian 2.03% | OVCAR-5 ovarian -17.5% | IGROV1 ovarian -7.09% | OVCAR-3 ovarian -65.1%

CC(C)c1ccc(-n2c(=S)[nH]c3sc4cc(O)ccc4c3c2=O)cc1
inactive: SR leukemia 102% | RPMI-8226 leukemia 100% | OVCAR-8 ovarian 102% | OVCAR-5 ovarian 100% | OVCAR-4 ovarian 111% | SK-OV-3 ovarian 112% | IGROV1 ovarian 91.4% | OVCAR-3 ovarian 104% | HS 578T breast 92.4% | NCI/ADR-RES ovarian 103%

Cc1cc(=O)oc2cc(OCc3nn4c(Nc5nc6ccccc6s5)c(-c5ccccc5)nc4s3)ccc12
inactive: SR leukemia 94.7% | RPMI-8226 leukemia 82.6% | OVCAR-8 ovarian 80.4% | OVCAR-5 ovarian 97.5% | OVCAR-4 ovarian 61.4% | SK-OV-3 ovarian 92% | IGROV1 ovarian 89.2% | OVCAR-3 ovarian 95.3% | HS 578T breast 78.1% | NCI/ADR-RES ovarian 84.6%
